Inconclusive results are not listed. Calls of active or inactive are those of the source. Calls come from the whole dose curve; as a rule, active = well fitted curve in the direction sought with a large enough effect; inconclusive = small, poorly fitted or top-dose-only effect, or another doubt; inactive = no such curve, though single readings can be large; an effect the other way counts as inactive or inconclusive.
Assays:
[1] = system: Zika virus NS2B-NS3 protease (linked construct); assay: Primary screen NINDS Rhodamine qHTS for Zika virus inhibitors (AID 1347160); note: nearly all actives have a fitted effect of over 55% in size
Outline: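 Rhodamine110-peptide cleavage (1.5 µM substrate) by 25 nM linked NS2B-NS3 enzyme at pH 8.0 (Tris, Tween 20), after 15 min RT preincubation with compounds; 15-min fluorescence change normalized to controls and Hill-fitted.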

[2] = OV-KATE Cancer Cell Toxicity qHTS against the NCATS CANVASS Library (AID 1347345)
Outline: (§1)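 Viability read-out: CellTiter-Glo luminescence after 72 h compound exposure at 37 °C/5% CO2. Cells plated at 1000/well, 4 h pre-incubation; 11-point titration. Bortezomib served as control.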

[3] = HPAF-II Cancer Cell Toxicity qHTS against the NCATS CANVASS Library (AID 1347346); note: series mostly up to about 38 µM; nearly all actives have a fitted effect of over 55% in size
Outline: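 First, HPAF-II cells are plated (1000 cells/well) and held 4 h at 37 degrees C. Next, compounds are pin-transferred as an 11-point series. After 72 h, CellTiter-Glo is added and luminescence measured.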

[4] = UWB1.289 Cancer Cell Toxicity qHTS against the NCATS CANVASS Library (AID 1347347); note: series mostly up to about 38 µM; nearly all actives have a fitted effect of over 60% in size
Outline: as §1

[5] = OV-SAHO Cancer Cell Toxicity qHTS against the NCATS CANVASS Library (AID 1347348); note: series mostly up to about 38 µM; nearly all actives have a fitted effect of over 55% in size
Outline: as §1

[6] = Panc-1005 Cancer Cell Toxicity qHTS against the NCATS CANVASS Library (AID 1347349); note: series mostly up to about 38 µM; nearly all actives have a fitted effect of over 60% in size
Outline: as §1

[7] = SW1088 Cancer Cell Toxicity qHTS against the NCATS CANVASS Library (AID 1347350); note: nearly all actives have a fitted effect of over 75% in size
Outline: as §1

[8] = U-118MG Cancer Cell Toxicity qHTS against the NCATS CANVASS Library (AID 1347351); note: series mostly up to about 38 µM
Outline: as §1

[9] = COV-362 Cancer Cell Toxicity qHTS against the NCATS CANVASS Library (AID 1347352); note: series mostly up to about 38 µM
Outline: (§2)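 First, 1000 cells go into each well and rest for 4 hours. Next, an 11-point dilution range is pinned in. Plates then incubate 72 hours before CellTiter-Glo addition and luminescence reading.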

[10] = A2780 Cisplatin Sensitive Ovarian Cancer Cell Toxicity qHTS against the NCATS CANVASS Library (AID 1347353); note: nearly all actives have a fitted effect of over 60% in size
Outline: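 Cells are plated at 750 per well and rest for 4 hours. Compounds are added across eleven concentrations, and incubated 72 hours before ATP is quantified by luminescence.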

[11] = UWB1.289-WTBRCA1 Cancer Cell Toxicity qHTS against the NCATS CANVASS Library (AID 1347354)
Outline: as §2

[12] = HEK-293 Cancer Cell Toxicity qHTS against the NCATS CANVASS Library (AID 1347355); note: series mostly up to about 46 µM; nearly all actives have a fitted effect of over 65% in size
Outline: as §2

[13] = HPAF-II 24hr Apoptosis Induction qHTS against the NCATS CANVASS Library (AID 1347356)
Outline: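 Cells seeded at 500 per well, then compounds pin-transferred in an 11-point concentration series. After 24 hours at 37 degrees C, Caspase-Glo 3/7 was added and luminescence measured following 15 min at room temperature.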

[14] = HEK293 18hr Apoptosis Induction qHTS against the NCATS CANVASS Library (AID 1347357)
Outline: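 Luminescent caspase-3/7 signal is measured in HEK293 cells exposed for 18 hours to an 11-point concentration series; doxorubicin serves as the plate control.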

[15] = HPAF-II 12hr Apoptosis Induction qHTS against the NCATS CANVASS Library (AID 1347358)
Outline: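 Cells plated at 500 per well are dosed with compound and incubated 12 hours at 37 degrees C. Caspase-Glo 3/7 reagent is added and, after 15 min at room temperature, luminescence proportional to caspase activity is measured.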

[16] = HEK293 24hr Apoptosis Induction qHTS against the NCATS CANVASS Library (AID 1347359)
Outline: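 HEK293 cells (500/well, DMEM + 10% FBS) were exposed to compounds in an 11-point series for 24 hours at 37 degrees C, then caspase-3/7 activity was read by Caspase-Glo DEVD luciferase luminescence after 15 min.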

[17] = HPAF-II 18hr Apoptosis Induction qHTS against the NCATS CANVASS Library (AID 1347360)
Outline: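 Apoptosis was scored as caspase-3/7 activity in HPAF-II pancreatic cancer cells treated 18 hours with an 11-point concentration series.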

[18] = HEK293 12hr Apoptosis Induction qHTS against the NCATS CANVASS Library (AID 1347361)
Outline: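 Apoptosis in HEK293 was scored as caspase-3/7 luminescence following 12 h treatment with a compound concentration series in qHTS format.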

[19] = system: NAD(P)H diaphorase (Clostridium kluyveri); assay: Diaphorse counterscreen qHTS: Assay Interference Panel against the NCATS CANVASS Library (AID 1347362)
Outline: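 Clostridium kluyveri diaphorase in PBS with 0.01% Tween-20 was preincubated 15 min at room temperature in the dark with compounds (11-point series). Resorufin fluorescence (ex 525/20, em 598/25) was read 5 min after adding resazurin/NADH.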

[20] = target: Luciferin 4-monooxygenase (Photinus pyralis) (UniProt P08659); assay: Firefly luciferase counterscreen qHTS: Assay Interference Panel against the NCATS CANVASS Library (AID 1347363); note: series mostly up to about 57 µM
Luciferin 4-monooxygenase (Photinus pyralis), sequence (P08659 whole entry, looked up): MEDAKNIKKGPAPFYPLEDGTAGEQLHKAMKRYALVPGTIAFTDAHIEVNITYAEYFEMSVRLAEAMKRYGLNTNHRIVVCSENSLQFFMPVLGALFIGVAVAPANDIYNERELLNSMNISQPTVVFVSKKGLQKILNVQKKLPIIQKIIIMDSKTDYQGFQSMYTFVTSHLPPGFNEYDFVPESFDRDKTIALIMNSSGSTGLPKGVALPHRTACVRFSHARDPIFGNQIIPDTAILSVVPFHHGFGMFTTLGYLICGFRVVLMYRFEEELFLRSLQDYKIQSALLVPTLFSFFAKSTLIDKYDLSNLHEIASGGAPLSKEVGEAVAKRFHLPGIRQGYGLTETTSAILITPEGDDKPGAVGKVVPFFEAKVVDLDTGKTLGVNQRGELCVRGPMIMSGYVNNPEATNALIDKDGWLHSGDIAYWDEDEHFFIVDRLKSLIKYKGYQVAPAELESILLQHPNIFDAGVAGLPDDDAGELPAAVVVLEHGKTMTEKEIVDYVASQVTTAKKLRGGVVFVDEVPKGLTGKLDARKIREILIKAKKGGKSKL
Outline: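 Purified P. pyralis luciferase was added to compounds (11-point series) preincubated 15 min at room temperature with substrate containing 0.013 mM D-luciferin and 0.013 mM ATP; luminescence was read after 5 min.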

[21] = KB-8-5-11 Cancer Cell Toxicity qHTS against the NCATS CANVASS Library (AID 1347364); note: series mostly up to about 46 µM; nearly all actives have a fitted effect of over 75% in size
Outline: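 Terse: KB-8-5-11, 500 cells/well, 72 hr, 37C/5% CO2, 11-pt titration, CellTiter-Glo readout; confirmatory runs ± 1uM tariquidar in medium.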

[22] = SDT Cancer Cell Toxicity qHTS against the NCATS CANVASS Library (AID 1347365);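 note: SDT canine glioma cells 500 per well in 1536 well plates; series mostly up to about 46 µM; nearly all actives have a fitted effect of over 60% in size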
Outline: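 Cytotoxicity is measured from cellular ATP: compounds in an 11-point concentration series are pinned onto SDT cells, incubated 72 hr at 37C, then CellTiterGlo is added and luminescence read.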

Measured: Potency

C=C[C@@]1(C)CC[C@@H]([C@H](C)C(=O)/C=C/C(C)C)O1
inactive: all assays above

Reference: PubChem BioAssay (NCATS)
